Sampled rows, rich in hits. Any-hit rate of the full collection: about 0.95%.
Tb PYK inh = inhibitors of Trypanosoma brucei pyruvate kinase; TbPYK enzyme, Kinase-Glo Plus ATP luminescence, 45 min; Potency, µM (titrated, usually from 76.8 µM), for the others: at the top dose activity, negative = inhibition, actives largely listed as inhibitors; 410,000 compounds, 0.12% hits; note: nearly all actives have a fitted effect of over 50% in size
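Quantitative HTS: titrated library compounds versus trypanosomal pyruvate kinase in TEA buffer (pH 7.2) containing KCl, MgCl2, BSA and Tween-20. Reactions were initiated with ADP, 130 uM final. Kinase-Glo Plus luminescence was read after 45 min at RT.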
LmPK inhibitor = inhibitors of Leishmania mexicana pyruvate kinase; purified LmPK, Kinase-Glo ATP luminescence, 1 h; Potency, µM (doses to about 57.5 µM), for inactives: at the highest dose activity change, negative = inhibition, usual class: inhibitors; 290,000 compounds, 0.37% hits
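Screened at intermediate enzyme activity to detect both inhibitors and activators: LmPK at 0.1 nM, with a 0.5 nM enzyme column as activation reference. PEP 0.5 mM, ADP 0.1 mM; ATP detected by luminescence after 1 h.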
RE007 growth inh = less growth of the S. pombe RE007 Vpr strain; S. pombe RE007 Vpr strain, BacTiter-Glo ATP luminescence, 24 h; Potency, µM (doses to about 92.2 µM), without a hit: at the highest dose activity change, negative = less growth, most hits filed as inhibitors; 360,000 compounds, 0.21% hits; active = well fitted falling curve with a large enough effect; inconclusive = small, poorly fitted or top-dose-only effect; inactive = no such curve, though single readings can be large or run the other way; note: nearly all actives have a fitted effect of over 50% in size
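Fission yeast RE007 carrying one integrated HIV-1 vpr copy, seeded at OD 0.01 in PMG+AL medium with 23 nL pinned compound. Grown 24 h at 30 degrees; viability read by BacTiter-Glo luminescence after 5 min.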
Giardia FBPA inh-1 = inhibitors of Giardia lamblia fructose-1,6-bisphosphate aldolase | A8B2U2 | purified Giardia FBPA | Potency, µM (titrated, usually from 59.6 µM), inactives show top-dose activity, negative = inhibition, hits mostly inhibitors | 290,000 compounds, 0.71% hits | AID 2451; note: nearly all actives have a fitted effect of over 55% in size
Target sequence (A8B2U2 whole entry, looked up): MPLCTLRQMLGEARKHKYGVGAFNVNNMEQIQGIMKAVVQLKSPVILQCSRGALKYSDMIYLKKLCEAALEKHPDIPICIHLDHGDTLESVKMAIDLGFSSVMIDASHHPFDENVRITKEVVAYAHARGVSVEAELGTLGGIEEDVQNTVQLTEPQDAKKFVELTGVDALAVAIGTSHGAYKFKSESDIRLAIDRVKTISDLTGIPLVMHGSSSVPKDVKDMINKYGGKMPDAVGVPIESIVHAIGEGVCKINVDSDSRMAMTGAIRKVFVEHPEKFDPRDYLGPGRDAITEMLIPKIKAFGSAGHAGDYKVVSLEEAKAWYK
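40 nM FBPA preincubated 10 min at RT with compound (up to 57.5 uM final), then substrate plus GAPDH/TPI/NAD/arsenate coupling and diaphorase/resazurin added. Fluorescence read after 20 min at RT, 525/598 nm.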
Giardia growth = Giardia lamblia growth inhibition; shares compounds with Giardia FBPA inh-1; Giardia lamblia trophozoite growth inhibition; Potency, µM (series often up to 57.5 µM), for inactives: at the top dose activity change, negative = inhibition, most hits filed as inhibitors; 1,500 compounds, 5% hits; AID 2785;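 note: trophozoites exposed to compound for 48 h at 37 °C; nearly all actives have a fitted effect of over 70% in size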
Mammalian tox = mammalian cytotoxicity of Giardia aldolase inhibitor hits. mammalian cell viability counter-screen, qHTS. 1,500 compounds, 4% hits. Potency, µM (highest dose often 57.5 µM), for inactives: top-dose viability change, negative = toxicity, most hits filed as inhibitors. AID 2786. shares compounds with Giardia FBPA inh-1;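 note: Chinese hamster ovary cells used as mammalian cytotoxicity surrogate; viability measured as cellular ATP by luminescence; compound exposure lasted 48 h before reading; nearly all actives have a fitted effect of over 60% in size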
Giardia FBPA inh-2 = confirmation of Giardia fructose-bisphosphate aldolase inhibitors; shares compounds with Giardia FBPA inh-1; purified Giardia aldolase enzyme activity, qHTS; Potency, µM (series often up to 57.5 µM), inactives show at the highest dose activity change, negative = inhibition, actives largely listed as inhibitors; 1,500 compounds, 5% hits; note: nearly all actives have a fitted effect of over 45% in size
Rabbit FBPA inh = rabbit FBP aldolase inhibition by Giardia aldolase hits; shares compounds with Giardia FBPA inh-1; Rabbit muscle FBPA enzyme inhibition, selectivity counter-screen; Potency, µM (titrated, usually from 57.5 µM), inactives show at the top dose activity, negative = inhibition, most hits filed as inhibitors; 1,500 compounds, 4% hits; note: nearly all actives have a fitted effect of over 60% in size
Target sequence (P00883 whole entry, looked up): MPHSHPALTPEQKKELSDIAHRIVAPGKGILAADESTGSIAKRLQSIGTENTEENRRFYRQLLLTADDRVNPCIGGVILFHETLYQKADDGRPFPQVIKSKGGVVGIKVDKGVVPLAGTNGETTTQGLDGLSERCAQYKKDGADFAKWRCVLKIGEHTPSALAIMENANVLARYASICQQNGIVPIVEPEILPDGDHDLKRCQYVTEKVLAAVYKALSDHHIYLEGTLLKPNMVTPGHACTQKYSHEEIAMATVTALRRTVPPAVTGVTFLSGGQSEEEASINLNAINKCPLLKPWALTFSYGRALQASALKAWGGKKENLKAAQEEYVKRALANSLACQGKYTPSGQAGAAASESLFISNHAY
GAPDH counter = counter-screen for Giardia aldolase inhibitors: GAPDH coupling enzyme. AID 2795. Potency, µM (doses to about 57.5 µM), inactives show top-dose activity change, negative = inhibition, usual class: inhibitors. GAPDH coupling enzyme counterscreen, biochemical, qHTS. 1,500 compounds, 6% hits. shares compounds with Giardia FBPA inh-1; note: nearly all actives have a fitted effect of over 55% in size
An asterisk follows results filed as active; ? = inconclusive; nt = not tested or not shown; ! = a repeat was not active; [ ] = another dose, or the depositor's remark. Unless noted, calls come from the whole dose curve; as a rule, active = well fitted curve in the direction sought with a large enough effect; inconclusive = small, poorly fitted or top-dose-only effect, or another doubt; inactive = no such curve, though single readings can be large; an effect the other way counts as inactive or inconclusive. % is set by controls: 0 for no effect and ±100 for the full control effect; potency is the fitted concentration of half-maximal effect.

SMILES	Tb PYK inh	LmPK inhibitor	RE007 growth inh	Giardia FBPA inh-1	Giardia growth	Mammalian tox	Giardia FBPA inh-2	Rabbit FBPA inh	GAPDH counter
Cc1ccc(-n2c(=S)[nH]c3[nH]ncc3c2=O)cc1	?	-8%	4%	16µM*	27%	-1%	-3%	3%	-10%
Cc1ccc(-c2n[nH]c(=S)n2/N=C\c2ccco2)cc1	?	-15%	-2%	7%	nt	nt	nt	nt	nt
C=CCN=c1scc(C)n1/N=C/c1ccc(O)c(O)c1	?	0%	-13%	22µM*	8%	-19%	-25%	-29%	-18%
O=C(Nc1nccs1)c1ccccn1	0%	-27%	-22%	18µM*	?	-15%	1%	2%	3%
Nc1cccnc1Sc1cccc(Cl)c1	-23%	5%	18µM*	1µM*	9%[38.3 µM]	-11%	-6%	-3%	-6%
CNC(=O)/C(=C\c1cccc(Oc2ccccc2)c1)NC(=O)c1ccccc1	5%	-1%	-2%	2%	nt	nt	nt	nt	nt
COc1ccc(/C=N/n2c(C3CCCCC3)n[nH]c2=S)c(OC)c1	-21%	-22%	-2%	27%	nt	nt	nt	nt	nt
Cc1cc(NC(=O)CSc2nnc(C3COc4ccccc4O3)n2N)no1 (stereo not given)	-28%	8%	1%	20µM*	-25%	17%	-6%	3%	-1%
Cc1c(N=C2C=C(Br)C(=O)C(Br)=C2)c(=O)n(-c2ccccc2)n1C	-29%	?	?	14µM*	-12%[10.4 µM]	0%	?	-27%	?
COC(=O)C1=C(O)/C(=C\c2cc(C)n(-c3ccccc3F)c2C)N=C1C	-17%	-1%	0%	13µM*	-14%	-2%	-18%	-22%	-26%
CCOCCCn1c(SCC(=O)Nc2ccc(C)cc2)nc2ccccc2c1=O	-2%	nt	nt	nt	nt	nt	nt	nt	nt
CCOC(=O)c1noc2ncnc(N3CCN(c4cccc(Cl)c4)CC3)c12	-4%	nt	nt	nt	nt	nt	nt	nt	nt
COC(=O)c1ccc(C(=O)OC)c(NC(=O)CSc2cccc[n+]2[O-])c1	-22%	3%	?	11µM*	-6%	?	-15%	-14%	-6%
O=C(NC1CCCCC1)c1cccnc1C(=O)O	13%	1%	-3%	5.6µM*	10%	6%	6%	11%	13%
CC1CN(CN2C(=O)c3ccccc3C2=O)CC(C)O1 (stereo not given)	-1%	3%	1%	0%	nt	nt	nt	nt	nt
Cc1ccc(O)c(N=Cc2cccs2)c1	3%	1%	-29%	20µM*	3%	13%	35µM*	40µM*	50µM*
COCCN(C(=S)Nc1ccc(OC)c(Cl)c1)C1CCN(C(C)C)CC1	-15%	-8%	-17%	11µM*	?	-3%	-9%	-1%	-3%
Cc1ccc(NS(=O)(=O)c2cc(-c3cc(C)no3)ccc2C(C)C)nc1	-4%	-3%	-4%	20µM*	-4%	9%	?	?	?
CCC1CCC2(CC1)NNC(=S)NN2	-10%	-5%	-11%	13µM*	-11%[10.4 µM]	6%	-6%	2%	5%
C(=C\c1ccccc1)/CN1CCN(Cc2ccc3c(c2)OCO3)CC1	0%	-3%	-8%	7.9µM*	-20%	7%	9%	0%	17%
Cc1[nH][nH]c(=O)c1C(c1c(C)[nH][nH]c1=O)c1cn(Cc2cccc3ccccc23)c2ccccc12	3%	1%	-7%	?	nt	nt	nt	nt	nt
CC1=CC(=O)c2ccccc2C1=O	1%	2%	-25%[18.4 µM]	?	-8%[38.3 µM]	-14%	?	?	?
CC1=C(c2ccc(C)c(C)c2)S(=O)(=O)N=C1N1CCC(C(=O)NC(C)Cc2ccco2)CC1 (stereo not given)	-1%	nt	nt	nt	nt	nt	nt	nt	nt
COc1ccc(NC(=O)C(NCC(C)C)c2ccccc2)cc1Cl (stereo not given)	-3%	-1%	-11%	14µM*	?	2%	8%	20%	2%
Cc1[nH]n(-c2ccccc2)c(=O)c1/C=N/O	0%	-7%	-4%	16µM*	?	-5%	-14%	2%	9%
SMILES	Tb PYK inh	LmPK inhibitor	RE007 growth inh	Giardia FBPA inh-1	Giardia growth	Mammalian tox	Giardia FBPA inh-2	Rabbit FBPA inh	GAPDH counter
O=C(Oc1ccc(Cl)c2cccnc12)c1cccc([N+](=O)[O-])c1	-5%	1%	?	-17%	nt	nt	nt	nt	nt
CCc1nnc(N/N=C/c2cc(C)c(C)cc2C)n1N	-2%	-2%	-5%	13µM*	17%	-4%	-24%	-8%	-5%
CC(Sc1cccc[n+]1[O-])C(=O)Nc1cccc([N+](=O)[O-])c1 (stereo not given)	-6%	7%	4%	0%	nt	nt	nt	nt	nt
CCCc1ccc(S(=O)(=O)N2CCC(Oc3ccc(-n4cnnn4)cc3)CC2)cc1	-2%	nt	nt	nt	nt	nt	nt	nt	nt
CCCCC(=O)Nc1nnn(CCC)n1	1%	-10%	11%	4%	nt	nt	nt	nt	nt
O=C(Nc1sc2c(c1C(=O)O)CCC2)c1ccc(F)cc1	-3%	-25%	-16%	14µM*	?	-14%	-26%	?	?
CCOc1ccc(C(C)=O)cc1Cc1c(O)[nH]c(=S)[nH]c1=O	-27%	-8%	2%	22µM*	-16%	1%	-8%	1%	-16%

High-throughput results (PubChem)
